CendR NRP1 mod: NRP-1/CendR interaction modulation; FAM-RPARPAR peptide binding to NRP-1, fluorescence polarization; 0.85% of 360,000 active; inhibition, % at 25 µM; O14786;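 active = inhibition or corrected inhibition above about 18%, plus a signal ratio from 0.5 to 1.5, limit read from the data, passing the limit was not always enough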
ADAM10 inh: inhibits human ADAM10; O14672; inhibition, % at 7 µM; 0.62% of 370,000 active; recombinant ADAM10, EDANS/DABCYL FRET peptide cleavage, 3 h;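 active = inhibition above a per-campaign cutoff equal to the mean of compounds falling between control-based bounds plus 3 SD, cut at about 20% in these data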;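 also: 0% = DMSO wells while the 100% control is not disclosed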
Target sequence (O14672 214-748 limits assumed): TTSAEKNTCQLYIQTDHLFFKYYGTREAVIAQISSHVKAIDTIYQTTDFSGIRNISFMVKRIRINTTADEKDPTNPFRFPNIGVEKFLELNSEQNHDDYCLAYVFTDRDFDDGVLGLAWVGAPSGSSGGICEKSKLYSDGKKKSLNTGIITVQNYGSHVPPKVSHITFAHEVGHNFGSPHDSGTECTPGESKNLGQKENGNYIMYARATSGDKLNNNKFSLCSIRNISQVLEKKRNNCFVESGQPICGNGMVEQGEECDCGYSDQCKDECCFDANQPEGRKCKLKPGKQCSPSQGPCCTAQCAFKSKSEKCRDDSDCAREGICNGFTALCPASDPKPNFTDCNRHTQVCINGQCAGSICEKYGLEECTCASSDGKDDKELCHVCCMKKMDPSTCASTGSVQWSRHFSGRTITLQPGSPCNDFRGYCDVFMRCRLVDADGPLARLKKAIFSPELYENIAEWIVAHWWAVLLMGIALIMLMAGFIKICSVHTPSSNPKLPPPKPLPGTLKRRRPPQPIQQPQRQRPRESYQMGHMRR
A3A deaminase: human APOBEC3A DNA deaminase inhibition; P31941; recombinant A3A, FAM/TAMRA ssDNA deamination fluorescence; inhibition, % at 20 µM; 0.41% of 330,000 active; AID 493011;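 active = at least 40% inhibition at 20 µM here, with at most 30% in a related deaminase screen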;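 also: plate controls were A3A with DMSO for no effect and wells lacking A3A enzyme for full effect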
ADAM17 inh: inhibitors of human ADAM17. 0.83% of 370,000 active. AID 720648. recombinant ADAM17, EDANS/DABCYL FRET peptide cleavage. inhibition, % at 6.95 µM. P78536;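 active = inhibition above the mean of compounds lying between control limits plus 3 SD, set per campaign, cut at about 8.5% in these data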;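 also: 0% = DMSO-only wells as the low control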
A3G deaminase: APOBEC3G (human) deaminase inhibition; Q9HC16; recombinant A3G, ssDNA deamination FAM/TAMRA fluorescence; inhibition, % at 20 µM; 0.28% of 330,000 active; AID 493012;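 active = inhibition of at least 40% at 20 µM, with no more than 30% in the related APOBEC3A deaminase screen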;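 also: plate controls were DMSO wells with A3G for no effect and wells lacking A3G enzyme for full effect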
APOBEC3A confirm: confirmation of human APOBEC3A DNA deaminase inhibitors | inhibition, % at 20 µM | AID 493151 | 63% of 1,400 active | recombinant A3A, ssDNA deaminase UDG fluorescence assay | shares compounds with A3A deaminase;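 active = inhibition reaching a set limit, 80% of the first screen's cutoff, at 20 µM in any replicate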;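 also: plate controls were DMSO wells with A3A for no effect and wells lacking A3A enzyme for full effect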
UDG ctr A3A: UDG inhibition in APOBEC3A counter-screen; 1,000 tested, under 10 active; shares compounds with A3A deaminase; UDG counterscreen, FAM/TAMRA uracil oligo fluorescence; AID 504714; inhibition, % at 20 µM; call rule not given here
The depositor's hits bear a star; i = inactive; . = no result shown. Hits are enriched below; roughly 2.4% of the tested compounds scored in any of these assays.

SMILES	CendR NRP1 mod	ADAM10 inh	A3A deaminase	ADAM17 inh	A3G deaminase	APOBEC3A confirm	UDG ctr A3A
O=C(OC12CCCN(C1)/C(=C/c1cccc(Cl)c1)C2)C1CCCCC1 (stereo not given)	.	-9.5	.	-2.1	.	.	.
O=C(CSc1nnnn1Cc1ccccc1)N1CCN(c2ccccc2)CC1	4.0	0.6	47.2*	-1.6	12.7	26.7	.
OC(COCC1COc2ccccc2O1)CN1CCN(c2ccccc2)CC1 (stereo not given)	-3.2	5.1	-3.6	-3.9	-7.7	.	.
COc1ccc(C(C#N)=Cc2cc(OC)c(OC)c(OC)c2)cc1	.	-7.8	.	-2.3	.	.	.
CCOC(=O)C1=C(C(=O)OCC)C2N(Cc3ccc(Br)cc3)c3ccccc3[C@@]23C[C@@H](C(=O)OC)N(S(=O)(=O)c2cccs2)C3=N1 (stereo not given in full)	.	2.7	.	-0.2	.	.	.
O=C(CSc1nnc(COc2ccccc2Cl)o1)NC(=O)NCc1ccco1	-14.3	1.8	58.7*	-0.8	23.1	22.1*	-0.8
CCN(CC)CCNC(=O)c1ccc(NC(=O)C2CCN(c3ncnc4sc(C)c(C)c34)CC2)cc1	3.2	-0.5	44.3*	1.2	16.3	57.1*	.
NS(=O)(=O)c1ccc(CCNC(=O)CCS(=O)(=O)c2ccc(Br)cc2)cc1	-5.6	0.6	45.7*	0.0	24.4	40.3*	.
CC(C)CC[n+]1ccccc1/C=C/c1ccc(N(C)C)cc1	-254.3	13.6	55.6*	4.7	-13.1	54.1*	-4.0
CS(=O)(=O)c1ccc2sc(NC(=O)c3cc4ccccc4o3)nc2c1	-1.1	-3.2	53.1*	-2.6	27.2	23.6	.
Cc1cc(C=O)c(C)n1-c1cc(C(=O)O)cc(C(=O)O)c1	-21.5	-22.8	63.7*	-9.9	21.4	63.9*	2.0
CCC1(c2ccccc2)NC(=O)N(CC(=O)Nc2cc(Cl)ccc2N2CCOCC2)C1=O (stereo not given)	-10.6	3.5	47.0*	3.0	5.4	7.8	.
COC(=O)[C@]12C[C@H](CC(=O)NCc3cccc4ccccc34)C(=O)N(Cc3ccccc3)C1=C[C@H](C(C)(C)C)O[C@@H]2C	.	11.7	.	5.0	.	.	.
COC(=O)c1cc(NC(=O)NC2CCCCN(Cc3ccc(Cl)cc3)C2=O)cc(C(=O)OC)c1 (stereo not given)	.	9.5	.	2.8	.	.	.
CO[C@@]1(NC(=O)C2SC(=C(C(N)=O)C(=O)O)S2)C(=O)N2C(C(=O)O)=C(CSc3nnnn3C)CS[C@@H]21 (stereo not given in full)	-27.1	-0.8	49.5*	-6.0	2.6	43.1*	-0.3
CCn1c(SCC(=O)N2CCc3ccccc32)nnc1-c1ccncc1	16.8	-2.7	49.5*	-4.8	19.9	26.9	.
Cc1cccc(C(=O)N2CCC(N3CCC(C(=O)N4CCOCC4)CC3)CC2)c1	16.4	-10.4	-0.3	4.4	-7.2	.	.
O=C1CC(N2CCN(Cc3ccc4c(c3)OCO4)CC2)C(=O)N1c1cccc2ccccc12 (stereo not given)	-0.8	-0.9	-2.5	-4.0	-9.3	.	.
c1ccc(Cc2nnc3n2CCCCC3)cc1	14.3	-4.4	3.7	-4.2	-1.2	.	.
COCCN=C1N[C@@H](c2cccc(C(F)(F)F)c2)C(C(=O)OC)=C(C)N1Cc1ccccc1	2.9	1.6	63.2*	2.8	9.7	43.8*	.
CCOC(=O)C1=C(c2ccccc2)N=c2s/c(=C\c3ccco3)c(=O)n2C1c1cccs1 (stereo not given)	-33.1	2.6	42.2*	1.9	12.5	18.8*	-2.7
O=C(c1ccc(Cl)c(Cl)c1)N1CCN(c2ccccn2)CC1	10.4	8.1	-3.1	-0.7	-1.6	.	.
C=CC1=C(C(=O)O)N2C(=O)[C@@H](NC(=O)/C(=N\O)c3csc(N)n3)[C@H]2SC1 (stereo in doubt)	-0.6	-16.3	89.2*	-10.1	18.5	87.9*	.
CC1(C)CC(N2CCCC2)=CC(=[N+]2CCCCC2)C1	-2.7	11.5	50.8*	0.7	18.7	70.5*	5.3
C[C@H](NC(=O)c1nc[nH]c1C(=O)N1CCN(c2ccccc2)CC1)C(=O)OCc1ccccc1	15.0	4.5	-6.6	2.0	-14.0	.	.
SMILES	CendR NRP1 mod	ADAM10 inh	A3A deaminase	ADAM17 inh	A3G deaminase	APOBEC3A confirm	UDG ctr A3A
CCCCc1c(-c2ccccc2OC)ncn1Cc1ccccc1F	.	-2.5	.	2.4	.	.	.
C[N+]12CCCCC1[C@@H](CO)CCC2 (stereo not given in full)	4.2	-5.2	56.3*	-2.5	22.1	70.6*	2.1
C[N+](C)(C)CCN(Cc1ccc(Cl)cc1)c1ccccn1	5.0	-68.2	58.2*	-15.7	16.1	67.8*	0.9
Oc1c(C(Nc2nccs2)c2ccc(C(F)(F)F)cc2)ccc2cccnc12 (stereo not given)	11.4	3.2	.	1.0	.	.	.
Fc1ccc(Nc2ncnc3sc4c(c23)CCC4)cc1	-2.6	-3.2	60.6*	-2.7	-4.8	0.3	1.9
COc1ccc(CC(=O)NNC(=O)c2ccccn2)cc1	8.1	-1.4	45.7*	-1.7	2.4	-1.1	.
CCN(C(=O)C(C)OC(=O)C1C(C(=O)OC)=C(C)NC(C)=C1C(=O)OC)c1ccccc1 (stereo not given)	3.4	-16.8	1.5	-14.0	7.1	.	.
CCSc1ccc2cc(OC)ccc2[n+]1CC	1.3	-125.5	78.1*	-37.9	28.4	69.7*	-3.1
COC(=O)C1=C(C)N(CC2CC2)C(=NCCN2CCOCC2)N[C@H]1c1ccccc1	1.8	.	71.2*	.	21.5	68.5*	1.4
Cc1cccc(CC(=O)N2CCC(N3CCC(C(=O)N4CCOCC4)CC3)CC2)c1	-0.1	-1.4	97.7*	-6.3	-5.3	-5.9	-3.0
COC(=O)[C@]12C[C@H](CC(=O)N3CCOCC3)C(=O)N(Cc3ccc(Cl)cc3Cl)C1=C[C@H](C(C)(C)C)O[C@@H]2C	.	5.3	.	1.9	.	.	.
CCNc1nc(N)c([N+](=O)[O-])c(Nc2cccc(Cl)c2)n1	.	3.2	.	0.2	.	.	.
CCOC(=O)[C@@]12CCCC=C1N(CCc1ccc(Cl)cc1)C(=O)[C@H]2CC(=O)NCC12CC3CC(CC(C3)C1)C2	.	-2.6	.	-1.6	.	.	.
CC(=O)NCCn1c(SCC(=O)NC2CCCCC2)nc2ccccc2c1=O	3.7	0.6	-0.5	2.8	-8.6	.	.
CCCCCCCCN1C(=O)[C@@H](CC(=O)N2CCSCC2)C[C@@]2(C(=O)OC)C1=C[C@H](C(C)C)O[C@@H]2C1CC1	.	-4.3	.	-1.9	.	.	.
O=C(NCc1nc2ccccc2[nH]1)C1=C[C@H](c2ccccc2)C[C@H](OCc2ccc(CO)cc2)O1	4.3	-0.9	3.9	0.5	-8.0	.	.
Cc1cc(N2CCNC[C@H]2C)ccc1N1CCN(Cc2ccccc2)[C@H](C)C1	.	-10.0	.	-5.4	.	.	.
COc1ccc(-c2nc(CCNS(=O)(=O)c3ccc4c(c3)OCCO4)cs2)cc1	-0.1	-44.2	3.1	-13.1	0.7	.	.
O=C(Nc1c(-c2ccccc2)nc2ncccn12)c1ccccc1	.	-237.8	.	-67.5	.	.	.
CCN(CCN(C)C)C(=O)c1ccc2c(c1NCCO)C(=O)c1ccccc1C2=O	5.3	3.4	0.4	0.8	1.0	.	.
COc1ccccc1OCC(=O)N/N=C/C=C/c1ccc([N+](=O)[O-])o1	-6.7	1.4	44.6*	4.2	23.2	19.0*	-2.6
CCC1N=C(SC)NC(C)=C1C(=O)c1ccccc1 (stereo not given)	-0.7	-3.8	47.9*	0.5	18.9	34.8*	-2.7
Cc1cccc(Nc2nn3c(=O)c4ccccc4nc3s2)c1	-12.4	-4.2	46.4*	-1.3	8.2	22.4*	1.4
CCOc1ncccc1C(=O)OCC(=O)N(CC)c1ccccc1	10.4	-6.0	74.1*	-1.6	-6.0	-1.0	2.2

Bioassay records deposited in PubChem by several laboratories.
